Only some compounds are listed: those with a hit (about 8.9% of all), similar ones and a draw of the others.
HPGD block – blocks human HPGD enzyme activity. P15428. purified HPGD, NADH fluorescence kinetic, PGE2 substrate. Potency, µM, for inactives: top-dose activity change, negative = inhibition, most hits filed as inhibitors. actives 4.3% (n = 150,000); active means well fitted inhibition curve with a large enough effect, not every such curve was filed as active; inconclusive means small, poorly fitted or top-dose-only effect, or another doubt; inactive means no such curve, though single readings can be large or run the other way; further: potency means the concentration at half of the fitted maximal effect
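NADH formation kinetics: reaction with 30 uM PGE2 and 1 mM NAD+ (final), 20 nM enzyme, Tris-HCl pH 8 with Tween 20, after 15 min compound preincubation at room temperature. Fluorescence change, last versus first of five reads.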
IMPase Li cell – cell-permeable IMPase inhibitors with lithium potentiation. CHO-M1 cells, IP1 TR-FRET (IP-One), carbachol + lithium. Potency, µM (series often up to 59.4 µM), inactives show at the top dose activity, negative = IMPase inhibition, actives largely listed as inhibitors. actives 0.35% (n = 210,000);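 further: IP1 builds up when IMPase is blocked and the TR-FRET signal falls; potency means the concentration at half of the fitted maximal effect; plate controls were basal vehicle for no effect and high inhibitor control for full effect; nearly all actives have a fitted effect of over 50% in size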
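CHO cells stably expressing M1 receptor (2000/well) were cultured 16–30 h, then exposed to compounds with a small lithium addition for 30 min at 37C. IP1 was measured by TR-FRET competition; AC50 from Hill fits.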
ALDH1A1 block – blocks purified human ALDH1A1 activity; P00352; Purified ALDH1A1, NADH fluorescence, propionaldehyde substrate; Potency, µM (doses to about 75.3 µM), inactives show at the highest dose activity, negative = inhibition, usual class: inhibitors; actives 7.3% (n = 220,000); active means well fitted inhibition curve with a large enough effect, not every such curve was filed as active; inconclusive means small, poorly fitted or top-dose-only effect, or another doubt; inactive means no such curve, though single readings can be large or run the other way;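 further: potency means the concentration at half of the fitted maximal effect; plate controls were no enzyme wells and a reference inhibitor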
NPSR antag – blocks cAMP signaling of the human neuropeptide S receptor; Q6W5P4; actives 1% (n = 220,000); CHO-NPSR cells, cAMP TR-FRET, antagonist mode; Potency, µM (titrated, usually from 38.3 µM), for the others: top-dose activity change, negative = inhibition, actives largely listed as inhibitors; further: potency means the concentration at half of the fitted maximal effect; nearly all actives have a fitted effect of over 50% in size
12-hLO inh – 12-hLO (ALOX12) enzyme inhibition. AID 1452. purified 12-hLO, xylenol orange hydroperoxide absorbance. actives 0.12% (n = 150,000). Potency, µM (series often up to 57.1 µM), inactives show top-dose activity change, negative = inhibition, actives largely listed as inhibitors; further: potency means the concentration at half of the fitted maximal effect; nearly all actives have a fitted effect of over 55% in size
Target sequence (P18054 whole entry, looked up): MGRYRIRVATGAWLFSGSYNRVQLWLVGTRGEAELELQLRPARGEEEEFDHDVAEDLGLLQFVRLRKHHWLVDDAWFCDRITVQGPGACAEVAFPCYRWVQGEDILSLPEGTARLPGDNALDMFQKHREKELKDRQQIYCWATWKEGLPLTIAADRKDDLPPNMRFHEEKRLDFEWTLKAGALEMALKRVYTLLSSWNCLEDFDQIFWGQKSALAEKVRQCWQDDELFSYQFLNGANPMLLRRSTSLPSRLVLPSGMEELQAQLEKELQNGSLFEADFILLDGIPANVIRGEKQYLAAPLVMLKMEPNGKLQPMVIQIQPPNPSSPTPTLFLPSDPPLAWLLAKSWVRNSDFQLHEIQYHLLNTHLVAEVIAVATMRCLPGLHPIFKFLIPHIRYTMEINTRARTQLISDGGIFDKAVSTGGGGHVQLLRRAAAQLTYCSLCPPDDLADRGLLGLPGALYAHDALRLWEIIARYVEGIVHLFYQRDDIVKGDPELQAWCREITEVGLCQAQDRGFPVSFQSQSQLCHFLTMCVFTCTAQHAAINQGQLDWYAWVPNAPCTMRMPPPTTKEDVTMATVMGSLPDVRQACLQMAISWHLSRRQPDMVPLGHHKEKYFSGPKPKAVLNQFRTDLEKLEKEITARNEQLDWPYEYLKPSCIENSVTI
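Lipoxygenase turnover measured by absorbance at 573 and 405 nm after Fe-XO development. Human 12hLO 150 nM, arachidonate 40 uM, pH 7.0 Hepes buffer with detergent; 15 min compound preincubation, 30 min reaction.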
IMPase inh – cell-permeable inhibitors of inositol monophosphatase (IMPase). P97697. CHO-M1 cells, IP1 accumulation, HTRF TR-FRET ratio. inhibition (IP1 accumulation), % at 46.1 µM. 120,000 tested, under 10 active; active means well fitted curve in the direction sought with a large enough effect in the signal ratio, not every such curve was filed as active; inconclusive means small, poorly fitted or top-dose-only effect, or a change in a side signal; inactive means no such curve, though single readings can be large or run the other way; the % refers to the signal ratio;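 further: cells stimulated with carbachol in lithium chloride buffer; plate controls were DMSO basal wells for no effect and reference inhibitor wells for full effect; higher means more IMPase inhibition seen as more IP1 and lower FRET ratio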
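Carbachol-driven Gq signalling in CHO-M1 cells (2000/well) generates IP1. Compounds that block IMPase raise IP1 and so reduce the FRET signal from Eu-anti-IP1 and d2-IP1 after a 10 min room-temperature lysis.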
The depositor's hits bear a star; [ ] = remark or other dose. Unless noted, the call rests on the fitted dose curve; in most records, active means well fitted curve in the direction sought with a large enough effect; inconclusive means small, poorly fitted or top-dose-only effect, or another doubt; inactive means no such curve, though single readings can be large; an effect the other way counts as inactive or inconclusive. Unless noted, on the % scale 0 is the no-effect control and ±100 the full control effect.

What do the screens show for `Cc1ccc(-n2c(Cc3cccn3C)nnc2SCC(=O)Nc2ccc3c(c2)OCO3)cc1`?
HPGD block: -20%; IMPase Li cell: -7%[38.3 µM]; ALDH1A1 block: inconclusive; NPSR antag: -19%[46.1 µM]; 12-hLO inh: -8%; IMPase inh: -18

Results for O=C(c1ccc(N2CCCC2=O)cc1)N1CCN(c2ccccc2)CC1 ?
HPGD block: -3%; IMPase Li cell: -24%[38.3 µM]; ALDH1A1 block: 9%; NPSR antag: -3%[46.1 µM]; 12-hLO inh: 0%; IMPase inh: 3

Results for O=C(NC1CCCCC1)C(c1ccc(F)cc1)N(C(=O)Cc1ccsc1)c1ccc(F)cc1 (stereo unspecified) ?
HPGD block: -6%; IMPase Li cell: 0%[38.3 µM]; ALDH1A1 block: -6%; NPSR antag: -3%[46.1 µM]; 12-hLO inh: -3%; IMPase inh: 2

What do the screens show for `Cc1cc(OCC(=O)N2CCCCCC2)ccc1[N+](=O)[O-]`?
HPGD block: -6%; IMPase Li cell: -3%; ALDH1A1 block: -11%; NPSR antag: 13%; 12-hLO inh: -1%

How did COc1ccccc1N1CCN(C(=O)c2cc3c(s2)CCC3)CC1 do in these assays?
HPGD block: -18%; IMPase Li cell: 27%[38.3 µM]; ALDH1A1 block: 20µM*; NPSR antag: inconclusive; 12-hLO inh: -1%; IMPase inh: 3

What do the screens show for `O=c1c(F)cn(C2CCCO2)c(=O)n1Cc1c(Cl)cccc1Cl` (stereo unspecified)?
HPGD block: 16µM*; IMPase Li cell: 47%[38.3 µM]; ALDH1A1 block: -1%; NPSR antag: -16%[46.1 µM]; 12-hLO inh: 2%; IMPase inh: 4

Results for COc1cc(C(=O)O)cc(Br)c1OC1CCCC1 ?
HPGD block: -9%; IMPase Li cell: 21%[38.3 µM]; ALDH1A1 block: 13%; NPSR antag: -2%[46.1 µM]; 12-hLO inh: -3%; IMPase inh: 8

Results for N#Cc1ccccc1Sc1ccccc1C(=O)OCC(=O)NC12CC3CC(CC(C3)C1)C2 ?
HPGD block: 13µM*; IMPase Li cell: 6%; ALDH1A1 block: -5%; NPSR antag: -45%; 12-hLO inh: -4%

How did Oc1ccc(/C=N/NC(=S)NC2CC3CCC2C3)cc1 (stereo unspecified) do in these assays?
ALDH1A1 block: 7.1µM*; NPSR antag: inconclusive

How did COc1ccc(CCN(Cc2ccccn2)C(=S)Nc2ccccc2C)cc1OC do in these assays?
IMPase Li cell: 18%; ALDH1A1 block: 20µM*; NPSR antag: -28%

What do the screens show for `CS(=O)(=O)c1nc(-c2ccc(Br)cc2)cc(-c2ccccc2)c1C#N`?
HPGD block: -2%; IMPase Li cell: -30%[38.3 µM]; ALDH1A1 block: inconclusive; NPSR antag: 7.9µM*; 12-hLO inh: 5%; IMPase inh: inconclusive

Results for COc1ccc(CCNC(=O)C(=O)NCc2ccc(C(C)C)cc2)cc1OC ?
HPGD block: -19%; IMPase Li cell: 6%[38.3 µM]; ALDH1A1 block: 0.79µM*; NPSR antag: 1%[46.1 µM]; 12-hLO inh: 4%; IMPase inh: 3

What do the screens show for `Oc1ccc(-c2[nH]ncc2-c2cnn(-c3ccccc3)c2)c(O)c1`?
IMPase Li cell: 7%; ALDH1A1 block: inconclusive; NPSR antag: -13%

How did Cc1cccc2c1c1ccc3c(c1n2C)C(=O)C=CC3=O do in these assays?
ALDH1A1 block: 0.32µM*; NPSR antag: inconclusive

How did Cc1cc(S(=O)(=O)N2CCN(c3ccccc3O)CC2)c(C)s1 do in these assays?
HPGD block: -6%; IMPase Li cell: 5%[38.3 µM]; ALDH1A1 block: inconclusive; NPSR antag: -13%[46.1 µM]; 12-hLO inh: -6%; IMPase inh: 0

What do the screens show for `Cn1cnc([N+](=O)[O-])c1SCC(=O)O`?
HPGD block: -5%; IMPase Li cell: -4%; ALDH1A1 block: -7%[13.5 µM]; 12-hLO inh: 2%[11.4 µM]

Results for O=C(C1=C[C@H](c2ccc(C(F)(F)F)cc2)C[C@H](OCc2ccc(CO)cc2)O1)N1CCN(Cc2ccc3c(c2)OCO3)CC1 ?
IMPase Li cell: -13%; ALDH1A1 block: inconclusive; NPSR antag: inconclusive

Results for COc1ccc(NCC(O)Cn2cnc3c2c(=O)n(C)c(=O)n3C)cc1 (stereo unspecified) ?
HPGD block: -13%; IMPase Li cell: 8%; ALDH1A1 block: -4%; NPSR antag: 0%; 12-hLO inh: -1%

Results for COc1ccccc1Nc1nnc(SCc2nnc(-c3cc(OC)c(OC)c(OC)c3)o2)s1 ?
HPGD block: -17%; IMPase Li cell: 4%; ALDH1A1 block: inconclusive; NPSR antag: 3%; 12-hLO inh: 2%

Results for O=C(O)c1cc(=O)c2c(Cl)cc(Cl)cc2[nH]1 ?
HPGD block: 28µM*; IMPase Li cell: inconclusive; ALDH1A1 block: -1%; NPSR antag: -16%[46.1 µM]; 12-hLO inh: -5%; IMPase inh: inconclusive

Results for O=C(O)CCC(=O)NCC(=O)c1ccc(F)cc1 ?
NPSR antag: -31%

How did CC1(C)CC(=O)C(C=NCCc2ccccn2)=C(O)C1 do in these assays?
HPGD block: 3%; IMPase Li cell: 14%[38.3 µM]; ALDH1A1 block: 3%; NPSR antag: 4%[46.1 µM]; 12-hLO inh: 0%; IMPase inh: -2

How did Cc1ccc(NC(=O)CN2C(=O)N/C(=C/c3cccn3-c3ccc(C(=O)O)cc3)C2=O)cc1 do in these assays?
HPGD block: 25µM*; IMPase Li cell: 5%; ALDH1A1 block: -8%; NPSR antag: -4%; 12-hLO inh: -3%; IMPase inh: 12

What do the screens show for `CCOC(=O)c1c(/N=C/C2C(=O)CCCC2=O)sc2c1CCCC2`?
IMPase Li cell: 18%; ALDH1A1 block: 16µM*; NPSR antag: -28%
